This is a sample that favours compounds with a hit; in the whole collection about 2.2% have one here.
Ba/F3 V617F tox – loss of viability in JAK2V617F-driven Ba/F3 cells | AID 1446 | 1.1% of 220,000 active | inhibition, % at 5.6 µM | Ba/F3 EpoR-JAK2V617F viability, ATP luminescence;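 active means inhibition above the campaign mean plus 3 SD over all tested compounds, cut at about 24% in these data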;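 further: cytokine-independent growth of Ba/F3 cells driven by EpoR plus mutant JAK2; 0% = DMSO-treated cells and 100% = JAK inhibitor I control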
BaF3 parental – parental Ba/F3 viability inhibition as JAK2V617F counter-screen | 1.1% of 220,000 active | AID 1486 | CellTiter-Glo ATP luminescence | inhibition, % at 5.6 µM;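 active means inhibition above a per-campaign cutoff, the mean inhibition of all tested compounds plus 3 SD, cut at about 27% in these data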;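 further: 0% = DMSO wells and 100% = JAK Inhibitor I control wells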
IEC-6 cytotox – kills IEC-6 intestinal cells in KLF5 counter-screen; IEC-6 cytotoxicity, luminescence viability; inhibition, % at 5 µM; 0.78% of 290,000 active; in the data active means inhibition above about 22%;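 further: 0% = plate median of test compound wells and 100% = cytotoxic reference compound wells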
APP transl inh – APP translation inhibition | 0.82% of 190,000 active | inhibition, % at 2 µM | SH-SY5Y APP 5'UTR-luciferase reporter, luminescence;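 active means inhibition above a set limit, derived from the sample mean plus 3 SD, cut at about 45% in these data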
aSyn UTR inh – 5' untranslated region of α-synuclein, MLPCN primary screen | alpha-synuclein 5'UTR reporter, inhibitor activity | inhibition, % (tested at 7.5 µM) | 0.82% of 300,000 active | AID 1813; in the data active means inhibition above about 60%;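 further: H4 neuroglioblastoma cells stably carrying SNCA 5'UTR luciferase fusion; 0% = DMSO wells and 100% = positive control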
KLF5 inhibitor – inhibitors of KLF5 expression; DLD-1 KLF5 promoter-luciferase reporter, luminescence; inhibition, % at 5 µM; 0.23% of 290,000 active; AID 1700;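 active means inhibition above a per-plate limit of that plate's mean compound inhibition plus 3 SD, cut at about 60% in these data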;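 further: 0% = DMSO wells and 100% = LY294002 at 200 µM; higher means less KLF5 promoter-driven luciferase light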
* hit, by the source's call; / = not tested or not shown.

SMILES	Ba/F3 V617F tox	BaF3 parental	IEC-6 cytotox	APP transl inh	aSyn UTR inh	KLF5 inhibitor
CCCOc1ccc(CCCN=C(N)N)cc1Cl	25*	46*	10	/	-17	-2
CCCCN(CC)S(=O)(=O)c1ccc(C(=O)Nc2nnc(CSC)o2)cc1	-1	42*	46*	-12	8	46
Cc1nc(N)sc1C(=O)N1N=N1	-1	-2	-7	/	10	0
Cc1nc([N+](=O)[O-])c(Br)n1CC(=O)c1ccc(F)cc1	37*	-8	18	-7	/	-16
COc1ccc(NC(=O)C(Cl)=C(Cl)Cl)cn1	1	-3	12	30	-54	4
Cc1cccc2sc(NS(=O)(=O)c3ccccc3)nc12	/	/	-4	/	11	-11
CCOc1ccc(-c2cc(C(=O)OC)[nH]n2)cc1	3	5	-4	-58	-103	-70
O=C(Nc1ccc(Cl)cc1C(F)(F)F)c1ccc(Cl)cc1	-1	4	-4	-5	-104	-13
COc1ccc(C(=O)N2CCN(c3ccc([N+](=O)[O-])c(NCCc4ccc(OC)c(OC)c4)c3)CC2)cc1	6	12	1	18	16	-20
CCN(C(=O)Cc1c(C(=O)O)n(C)c2ccccc12)c1cccc(C)c1	/	/	1	/	7	9
CC(=O)Nc1ccc(NC2=C(Cl)C(=O)c3ccccc3C2=O)cc1	-3	2	3	89*	-40	12
Cc1cc(-n2c(C)cc(C(=O)CSc3ncnc4ccccc34)c2C)no1	44*	51*	5	4	-40	-7
Cc1ccc(-c2nn3nnnc3c3ccccc23)cc1C	-3	-1	-2	-10	35	-9
COc1cc(NS(=O)(=O)c2ccc(C)cc2C)cc(OC)c1OC	15	32*	2	7	7	-16
COc1cc(C2C(C#N)=C(N)Oc3cc(O)ccc32)cc2c1OCO2 (centres undefined)	-3	3	-2	-5	-29	-22
C=CCN(CC(=O)NCC1CCCO1)C(=O)CCC(=O)Nc1cc(C)on1 (centres undefined)	-4	93*	-1	1	2	-1
C=CCN(C(=O)CCC(=O)Nc1cc(C)on1)C(C(=O)NC(C)(C)CC)c1cccc(OC)c1OC (centres undefined)	/	/	2	/	-11	7
Cc1cccc(N=Nc2ccc(O)c3ncccc23)c1	1	1	3	72*	73*	16
CC1(C)NC(=O)N(CCCCOc2ccc(Cl)cc2C=O)C1=O	71*	76*	10	10	-8	-1
CC(=O)c1cccc(N2C(=NC(=O)C3CCCCC3)SC3CS(=O)(=O)CC32)c1 (centres undefined)	/	/	7	/	3	1
O=C1c2cccc3c([N+](=O)[O-])ccc(c23)C(=O)N1c1nccs1	39*	32*	8	81*	20	-16
C/C(=N\NC(=O)c1c([N+](=O)[O-])c(C)nn1C)c1ccc(NC(=O)c2ccc(C)o2)cc1	/	/	-3	/	-104	-53
COc1ccccc1NC(=O)CSc1nnc(C2CCCCC2)n1C	2	3	10	-1	-6	11
O=c1c2ccccc2nc(N/N=C/c2c(O)ccc3ccccc23)n1O	93*	74*	2	57*	82*	-40
CC1(C)Cc2nc(-c3ccccc3)nc(SCC(O)CO)c2CO1 (centres undefined)	1	61*	3	/	0	-27
SMILES	Ba/F3 V617F tox	BaF3 parental	IEC-6 cytotox	APP transl inh	aSyn UTR inh	KLF5 inhibitor
O=C(Nc1cc(-c2ccccc2)[nH]n1)c1ccc(Cl)cc1	1	5	-4	/	-124	-154
COc1ccc(OC)c(Nc2nc(NCCCN(C)C)nc(N)c2[N+](=O)[O-])c1	58*	50*	9	/	24	-2
CCCCSc1nc2sc3c(c2c(=O)n1-c1ccccc1)CCN(C)C3	/	/	-3	/	3	-30
COc1ccc(-n2cnnc2SCC(=O)c2cc(C)n(Cc3cccs3)c2C)cc1	2	7	-2	1	-3	-16
O=C1N/C(=C/c2ccc(Br)cc2)C(O)=C1C=NCc1ccccc1	-1	6	-1	59*	-27	-16
Cc1ccccc1-c1cnn(-c2cccc([N+](=O)[O-])c2)c1N	2	8	-4	-8	6	-33
COc1cccc(/C=N/Nc2snc(SC)c2C#N)c1O	5	11	7	-60	-157	-83
O=C(NC(=S)NNC(=O)[C@H]1C[C@@H]1c1ccccc1)c1cccc(F)c1	-2	-4	4	/	67*	-16
N#CCCS(=O)(=O)c1nnnn1-c1ccccc1	25*	3	7	9	/	4
CCOC(=O)CSC1=NC(=O)/C(=C/c2ccc(OC)cc2)S1	-1	-1	6	-26	-26	-140
O=c1cc2oc3cc(O)c(O)cc3c(-c3ccccc3[N+](=O)[O-])c-2cc1O	/	/	12	/	71*	-4
O=C(OCCOc1ccc(Br)cc1)c1ccc(Cl)c(S(=O)(=O)N2CCOCC2)c1	/	/	/	/	9	/
CCc1ccccc1NC(=O)CNC(=O)c1ccc(-n2cncn2)c([N+](=O)[O-])c1	/	/	/	/	-11	/
Cc1ccccc1N1C(=O)C2C3C=CC(CC3)C2C1=O (centres undefined)	/	/	0	/	2	1
CN(Cc1ccc(F)cc1)C(=O)CNC(=O)C1CCCCC1	/	/	2	/	-20	8
Nc1cccc(CCc2nc3cc4ccccc4cc3[nH]2)c1	88*	51*	49*	17	-48	-49
CCn1c2ccccc2c2cc(NC(=O)COC(=O)c3cc(S(N)(=O)=O)c(Cl)cc3Cl)ccc21	-1	8	6	-11	1	-4
CCC1C/C(=C\c2cccnc2)C(=O)/C(=C/c2cccnc2)C1 (centres undefined)	6	4	30*	95*	/	-12
CCOC(=O)C1CCCCN1C(=O)CCc1c(C)nc2cc(-c3ccccc3)nn2c1C (centres undefined)	-1	3	-3	52*	76*	-13
Cc1c(C(=O)NCCCN2CCCCC2)oc2ccc3c(c12)C(O)CC1(CCCCC1)O3 (centres undefined)	/	/	8	/	76*	-27
COc1ccccc1C(CNC(=O)C1CC(=O)N(Cc2ccc(C)cc2)C1)N1CCCC1 (centres undefined)	/	/	/	/	21	/
COc1ccc(OCC(=O)Nc2ccc(N3CCN(C(=O)c4ccco4)CC3)cc2)cc1	5	90*	1	-22	0	5
CN(c1ccccc1)S(=O)(=O)c1ccc(C(=O)N2CCCC(C(F)(F)F)C2)cc1 (centres undefined)	/	/	-8	/	-4	-23
Cc1ccc(C(=O)Nc2cccc(C(F)(F)F)c2)cc1NC(=O)c1cnnc2ccccc12	/	/	/	/	64*	/
O=C1CC2(CCN(C(=O)C(=O)c3c[nH]c4ccccc34)CC2)Oc2ccccc21	/	/	-4	/	13	-13
Cc1cc(NO)c(C(C)C)cc1N=O	51*	45*	5	5	42	-15
